Experimental data as given in PubChem BioAssay (NCATS).
Records with an inconclusive call do not appear. The source made the active and inactive calls. Unless noted, calls come from the whole dose curve; as a rule, active = well fitted curve in the direction sought with a large enough effect; inconclusive = small, poorly fitted or top-dose-only effect, or another doubt; inactive = no such curve, though single readings can be large; an effect the other way counts as inactive or inconclusive.

Columns and labels:
[1] = target: Lysosomal acid glucosylceramidase (Homo sapiens) (UniProt P04062); test: Glucocerebrosidase-p2 (AID 348; in the data active = potency below about 10 µM; note: potency is the fitted concentration of half-maximal effect); details: purified GBA, blue fluorogenic substrate, 40 min
Lysosomal acid glucosylceramidase (Homo sapiens), sequence (P04062 whole entry, looked up): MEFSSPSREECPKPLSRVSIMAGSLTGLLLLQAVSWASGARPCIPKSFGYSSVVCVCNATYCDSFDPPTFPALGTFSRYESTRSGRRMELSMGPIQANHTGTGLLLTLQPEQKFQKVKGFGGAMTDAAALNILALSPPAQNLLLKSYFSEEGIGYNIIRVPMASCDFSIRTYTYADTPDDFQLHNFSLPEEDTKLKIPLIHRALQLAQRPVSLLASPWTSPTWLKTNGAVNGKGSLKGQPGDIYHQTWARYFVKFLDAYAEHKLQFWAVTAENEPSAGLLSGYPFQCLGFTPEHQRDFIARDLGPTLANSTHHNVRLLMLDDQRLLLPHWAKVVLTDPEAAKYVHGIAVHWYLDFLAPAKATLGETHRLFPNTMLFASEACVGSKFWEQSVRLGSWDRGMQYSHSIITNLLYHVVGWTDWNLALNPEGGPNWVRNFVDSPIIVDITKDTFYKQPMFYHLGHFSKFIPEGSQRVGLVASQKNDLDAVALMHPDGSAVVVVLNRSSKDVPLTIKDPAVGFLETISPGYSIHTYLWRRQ
Summary of the method: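 Compounds titrated from 0.6 nM upwards against 0.2 nM enzyme in pH 5.9 citric acid/KH2PO4, taurocholate, tween-20; blue fluorogenic substrate 80 uM, 40 min room temperature, stopped and read Ex 365/Em 440 for AC50.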

[2] = AP1 Signaling Pathway (AID 357; active = well fitted curve in either direction with a large enough effect, not every such curve was filed as active;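 note: ME-180 reporter cells stimulated with EGF at its EC50 level; % is set by controls: 0 for no effect and ±100 for the full control effect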); details: ME-180 AP-1-bla reporter, EGF-induced, beta-lactamase ratio, 5 h; at 7.69 µM (top of the series) unless noted
Summary of the method: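 Read-out was the 460nm/530nm emission ratio (excitation 405nm) after CCF4 loading for 2.5 hours at room temperature. Cells carried an AP-1-driven beta-lactamase reporter, were stimulated with EC50 EGF plus compound for 5 hours, and AC50 values came from titrations.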

[3] = target: Cytochrome P450 1A2 (Homo sapiens) (UniProt P05177); test: p450-cyp1a2 (AID 410; calls by dose curve; note: potency is the fitted concentration of half-maximal effect;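 for activity change, negative = inhibition: -100% = full effect of reference inhibitor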); details: recombinant CYP1A2, luciferin-ME demethylation, luminescence; series mostly up to 57 µM
Cytochrome P450 1A2 (Homo sapiens), sequence (P05177 whole entry, looked up): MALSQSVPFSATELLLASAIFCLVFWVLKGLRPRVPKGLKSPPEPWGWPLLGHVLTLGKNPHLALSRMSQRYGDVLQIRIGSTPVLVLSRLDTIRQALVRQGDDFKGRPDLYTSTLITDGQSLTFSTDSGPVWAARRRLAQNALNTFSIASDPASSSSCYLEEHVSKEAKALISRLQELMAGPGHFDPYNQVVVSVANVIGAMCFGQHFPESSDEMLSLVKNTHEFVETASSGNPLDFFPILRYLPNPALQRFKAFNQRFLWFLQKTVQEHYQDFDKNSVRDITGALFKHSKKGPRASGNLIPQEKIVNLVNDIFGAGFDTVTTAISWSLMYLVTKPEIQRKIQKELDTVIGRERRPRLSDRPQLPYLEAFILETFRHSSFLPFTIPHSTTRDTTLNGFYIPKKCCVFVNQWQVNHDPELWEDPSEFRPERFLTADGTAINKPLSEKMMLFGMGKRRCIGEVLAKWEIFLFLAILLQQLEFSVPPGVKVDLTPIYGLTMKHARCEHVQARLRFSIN
Summary of the method: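 Human CYP1A2 (20nM) demethylated Luciferin-ME at its Km (100uM) in 100mM KPO4. After 10 min compound preincubation, NADPH regeneration ran the reaction 60 min at room temperature. Luciferin was read by luminescence, normalized to 57 uM furafylline.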

[4] = NFAT Signaling Pathway (AID 444; active = well fitted curve in either direction with a large enough effect, not every such curve was filed as active;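 note: carbachol stimulus at about its EC50 of 1 µM final; % is set by controls: 0 for no effect and ±100 for the full control effect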); details: Jurkat NFAT-bla M1, carbachol, beta-lactamase ratio, 5 h; at 7.69 µM (top of the series) unless noted
Summary of the method: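 Jurkat cells with NFAT-driven β-lactamase reporter and co-expressed M1 receptor, stimulated with carbachol (final 1 uM, ~EC50), compound titration, 5 h at 37 °C. CCF4 loaded 1 h at RT; 460/530 nm ratio gave %activity and AC50.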

[5] = Stat Signaling Pathway (AID 446; active = well fitted curve in either direction with a large enough effect, not every such curve was filed as active;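 note: ME-180 cervical cancer cells given 40 pM IL-6 alongside compound; SIE-controlled beta-lactamase reporter measured as 460/530 nm FRET emission ratio; % is set by controls: 0 for no effect and ±100 for the full control effect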); details: ME-180 SIE beta-lactamase reporter, IL-6 stimulated, 5 h; at 7.69 µM (top of the series) unless noted
Summary of the method: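 Screening format detects activators and inhibitors alike: ME-180 SIE-bla cells stimulated at 40 pM IL-6 for 5 hrs with compound, then dual-emission beta-lactamase read at 405 nm excitation.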

[6] = target: Mitogen-activated protein kinase 10 (Mus musculus) (UniProt Q61831); test: JNK3 AlphaScreen Assay (AID 530; active = well fitted curve in either direction with a large enough effect, not every such curve was filed as active;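 note: kinase came from lysate of stimulated human HepG2 cells; signal reports phosphorylation of biotinylated GST-cJun 1-79 at Ser73 with 10 µM ATP; % is set by controls: 0 for no effect and ±100 for the full control effect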); details: JNK3 lysate, c-Jun phosphorylation; series mostly up to 57.1 µM
Summary of the method: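 qHTS format: compounds tested as titrations against IL-1beta/TNF-alpha-activated HepG2 lysate JNK3 with biotin-GST-cJun substrate and 10 uM ATP at room temperature. Loss of anti-phospho-cJun AlphaScreen signal indicates inhibition.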

[7] = target: 3',5'-cyclic-AMP phosphodiesterase 4B (Homo sapiens) (UniProt Q07343); test: qHTS Assay for Inhibitors of PDE-IV (AID 607; active = well fitted activation curve with a large enough effect in the main read-out, with a control signal flat, not every such curve was filed as active; note: % of control where 0% means no effect); details: HEK293 ACTOne CNG channel cells, membrane potential fluorescence; series mostly up to 22.9 µM
3',5'-cyclic-AMP phosphodiesterase 4B (Homo sapiens), sequence (Q07343 whole entry, looked up): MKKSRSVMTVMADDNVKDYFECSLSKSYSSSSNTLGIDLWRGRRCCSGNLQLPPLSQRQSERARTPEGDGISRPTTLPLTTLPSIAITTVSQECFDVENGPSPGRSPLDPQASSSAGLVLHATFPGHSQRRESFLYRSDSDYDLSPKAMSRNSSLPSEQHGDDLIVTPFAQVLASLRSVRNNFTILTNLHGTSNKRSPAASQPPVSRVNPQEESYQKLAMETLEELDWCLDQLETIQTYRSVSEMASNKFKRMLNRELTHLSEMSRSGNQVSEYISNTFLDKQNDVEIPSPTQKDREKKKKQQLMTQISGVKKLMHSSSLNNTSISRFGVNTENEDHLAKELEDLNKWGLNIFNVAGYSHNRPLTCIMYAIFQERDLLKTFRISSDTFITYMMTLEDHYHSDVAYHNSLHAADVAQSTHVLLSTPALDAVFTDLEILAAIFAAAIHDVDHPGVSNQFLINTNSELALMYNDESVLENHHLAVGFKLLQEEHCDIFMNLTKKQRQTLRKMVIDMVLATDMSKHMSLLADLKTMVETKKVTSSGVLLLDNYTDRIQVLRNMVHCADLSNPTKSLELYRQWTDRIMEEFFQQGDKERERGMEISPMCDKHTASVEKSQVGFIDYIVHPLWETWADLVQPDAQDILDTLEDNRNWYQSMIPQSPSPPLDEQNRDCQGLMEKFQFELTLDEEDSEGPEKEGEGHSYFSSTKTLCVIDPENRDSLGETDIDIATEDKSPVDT
Summary of the method: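 The readout is membrane depolarisation from a cAMP-sensing CNG channel, detected with a potential dye at ex 535/em 590. Cells were HEK293-derived (endogenous PDE-IV) at 1000 cells/well, titrated up to 22.9 uM final.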

[8] = target: Cytochrome P450 3A4 (Homo sapiens) (UniProt P08684); test: qHTS Assay for Inhibitors and Substrates of Cytochrome P450 3A4 (AID 884); details: recombinant CYP3A4, Luciferin-PPXE luminescence; series mostly up to 57.1 µM; note: potency is the fitted concentration of half-maximal effect; nearly all actives have a fitted effect of over 50% in size
Cytochrome P450 3A4 (Homo sapiens), sequence (P08684 whole entry, looked up): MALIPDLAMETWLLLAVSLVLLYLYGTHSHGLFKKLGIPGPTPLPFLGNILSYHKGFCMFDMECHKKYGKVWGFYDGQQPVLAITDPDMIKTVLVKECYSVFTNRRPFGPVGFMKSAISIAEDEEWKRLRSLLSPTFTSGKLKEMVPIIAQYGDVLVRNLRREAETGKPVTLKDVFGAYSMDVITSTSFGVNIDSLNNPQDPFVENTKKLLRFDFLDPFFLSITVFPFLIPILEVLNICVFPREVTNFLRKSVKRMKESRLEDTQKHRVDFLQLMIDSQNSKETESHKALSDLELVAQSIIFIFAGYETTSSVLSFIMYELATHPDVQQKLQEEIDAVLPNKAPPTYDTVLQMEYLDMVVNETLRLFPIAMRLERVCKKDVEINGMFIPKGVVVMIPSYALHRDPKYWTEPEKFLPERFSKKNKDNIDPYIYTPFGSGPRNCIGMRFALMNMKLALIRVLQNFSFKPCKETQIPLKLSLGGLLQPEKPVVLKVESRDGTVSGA
Summary of the method: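 20 nM human CYP3A4 with 25 uM Luciferin-PPXE (at KM) in 200 mM KPO4, preincubated 10 min with compound; NADPH regeneration started a 60 min RT reaction. Luciferin detected by luminescence, normalized to 57 uM ketoconazole as full inhibition.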

[9] = target: Cytochrome P450 3A4 (Homo sapiens) (UniProt P08684); test: qHTS Assay for Activators of Cytochrome P450 3A4 (AID 885); details: recombinant CYP3A4, Luciferin-PPXE luminescence, 60 min; series mostly up to 57.1 µM; note: nearly all actives have a fitted effect of over 65% in size
Summary of the method: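 Steps: enzyme/substrate mix dispensed; compound added, 10 min RT; NADPH regeneration solution added, 60 min RT; luciferin detection buffer stops reaction; 20 min later luminescence measured.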

[10] = Primary qHTS for small molecule stabilizers of the endoplasmic reticulum resident proteome: Secreted ER Calcium Modulated Protein (SERCaMP) assay (AID 1508630); details: SH-SY5Y GLuc-SERCaMP (Gaussia luciferase released on ER calcium loss) secretion, thapsigargin, luminescence; series mostly up to 38.4 µM; note: % is set by controls: 0 for no effect and ±100 for the full control effect
Summary of the method: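 GLuc-SERCaMP-expressing SH-SY5Y cells, pretreated 16 h with compound, are challenged with thapsigargin to empty ER calcium stores; after 4 h, coelenterazine is added directly to the medium and luminescence is imaged.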

[11] = target: Glucocorticoid receptor (Homo sapiens) (UniProt P04150); test: GR-GFP Redistribution (AID 450;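 active = compounds whose dose series gives a full or clear partial fitted curve of increased nuclear translocation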; note: potency is the fitted concentration of half-maximal effect); details: U2OS GR-GFP nuclear translocation, laser cytometry, 2 h
Glucocorticoid receptor (Homo sapiens), sequence (P04150 whole entry, looked up, the tested form may be a part): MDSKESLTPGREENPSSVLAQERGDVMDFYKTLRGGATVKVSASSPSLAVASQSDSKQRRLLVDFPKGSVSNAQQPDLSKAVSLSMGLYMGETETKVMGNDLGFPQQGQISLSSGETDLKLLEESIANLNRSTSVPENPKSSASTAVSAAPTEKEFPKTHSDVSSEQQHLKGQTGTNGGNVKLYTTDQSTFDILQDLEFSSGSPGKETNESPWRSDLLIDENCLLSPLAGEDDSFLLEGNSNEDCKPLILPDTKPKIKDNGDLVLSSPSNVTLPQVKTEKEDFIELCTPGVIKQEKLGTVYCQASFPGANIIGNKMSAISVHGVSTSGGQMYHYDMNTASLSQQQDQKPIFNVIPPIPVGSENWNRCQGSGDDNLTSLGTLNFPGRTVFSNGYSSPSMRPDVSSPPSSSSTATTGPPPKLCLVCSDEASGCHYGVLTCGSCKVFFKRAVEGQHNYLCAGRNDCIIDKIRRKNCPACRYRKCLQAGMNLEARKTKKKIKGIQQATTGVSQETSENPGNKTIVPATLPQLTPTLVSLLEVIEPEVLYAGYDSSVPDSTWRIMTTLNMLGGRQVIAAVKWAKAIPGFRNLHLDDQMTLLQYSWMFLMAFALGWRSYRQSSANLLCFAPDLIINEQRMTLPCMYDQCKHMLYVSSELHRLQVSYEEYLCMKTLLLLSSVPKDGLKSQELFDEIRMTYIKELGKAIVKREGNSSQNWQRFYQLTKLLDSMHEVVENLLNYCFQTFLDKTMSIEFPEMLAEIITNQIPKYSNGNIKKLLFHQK

[12] = target: Glucocorticoid receptor (Homo sapiens) (UniProt P04150); test: GR-EFC Redistribution (AID 451; calls by dose curve; note: potency is the fitted concentration of half-maximal effect); details: CHO-K1 GR-EFC translocation, beta-gal luminescence, 2 h
Summary of the method: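 CHO-K1 cells expressing nuclear EA and GR-ED fragments of b-gal; compounds titrated up to 46 uM final, 2 h at 37 C. GR nuclear translocation read as complemented b-gal luminescence after 1 h RT detection.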

[13] = Confirmation and Secondary Assay for Modulators of Hemoglobin Beta Chain Splicing at IVS2 654 locus (AID 910); details: HeLa EGFP-654 splicing reporter, GFP fluorescence, 48 h; series mostly up to 38.3 µM;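 note: HeLa cells stably carrying EGFP split by mutant beta-globin IVS2-654 intron; % of control where 0% means no effect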
Summary of the method: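 HeLa cells stably expressing EGFP interrupted by β-globin IVS2-654 intron, seeded overnight in Opti-MEM/2% FCS, then treated 2 days at 37 °C. Restored splicing read as total peak GFP intensity per well by laser scanning cytometry (488 nm excitation, 500–520 nm emission); 500 nM antisense PNA as control.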

[14] = target: Ubiquitin carboxyl-terminal hydrolase 1 (Homo sapiens) (UniProt O94782); test: Inhibitors of USP1/UAF1: Pilot qHTS (AID 504865); details: purified USP1/UAF1, Ub-rhodamine cleavage fluorescence; series mostly up to 54.9 µM;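 note: rhodamine fluorescence freed from ubiquitin-rhodamine substrate followed over time; top concentration of the series differs between compounds; % is set by controls: 0 for no effect and ±100 for the full control effect; nearly all actives have a fitted effect of over 35% in size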
Ubiquitin carboxyl-terminal hydrolase 1 (Homo sapiens), sequence (O94782 whole entry, looked up): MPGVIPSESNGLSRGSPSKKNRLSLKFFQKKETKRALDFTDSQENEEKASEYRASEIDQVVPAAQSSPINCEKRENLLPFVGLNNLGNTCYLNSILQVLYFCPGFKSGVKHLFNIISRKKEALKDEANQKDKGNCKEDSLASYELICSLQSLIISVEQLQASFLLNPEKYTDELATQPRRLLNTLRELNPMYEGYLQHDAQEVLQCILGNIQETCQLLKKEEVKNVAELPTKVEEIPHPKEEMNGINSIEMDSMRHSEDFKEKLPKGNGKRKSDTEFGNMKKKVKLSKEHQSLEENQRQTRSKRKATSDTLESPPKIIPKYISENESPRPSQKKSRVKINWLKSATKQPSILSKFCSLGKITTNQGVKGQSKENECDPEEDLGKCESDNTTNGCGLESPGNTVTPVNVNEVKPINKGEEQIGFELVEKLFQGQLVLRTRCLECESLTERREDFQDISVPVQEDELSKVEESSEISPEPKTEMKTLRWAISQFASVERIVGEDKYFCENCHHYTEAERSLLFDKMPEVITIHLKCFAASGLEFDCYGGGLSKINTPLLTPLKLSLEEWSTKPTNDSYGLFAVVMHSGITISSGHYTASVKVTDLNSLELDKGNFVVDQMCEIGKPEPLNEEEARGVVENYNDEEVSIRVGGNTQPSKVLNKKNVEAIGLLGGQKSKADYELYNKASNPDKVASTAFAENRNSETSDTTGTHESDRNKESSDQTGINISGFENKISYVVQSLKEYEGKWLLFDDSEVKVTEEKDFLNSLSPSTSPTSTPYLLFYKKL
Summary of the method: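 1nM USP1/UAF1 + cpd, 15 min RT; start w/ Ub-Rho 150nM final; kinetic FL 480/540 nm, 6 reads q60 s. Buffer 50mM HEPES pH 7.8, 0.5mM EDTA, 1mM TCEP, 0.01% Tween-20, 0.1 mg/ml BSA.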

[15] = target: Cytochrome P450 2C9 (Homo sapiens) (UniProt P11712); test: qHTS Assay for Inhibitors and Substrates of Cytochrome P450 2C9 (AID 883); details: recombinant CYP2C9, luciferin-H luminescence, 60 min; series mostly up to 57.1 µM; note: % is set by controls: 0 for no effect and ±100 for the full control effect; nearly all actives have a fitted effect of over 60% in size
Summary of the method: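 Human CYP2C9 (10nM) with Luciferin-H at 100uM (its KM) in 25mM KPO4; compound preincubated 10 min at 37C, then NADPH regeneration for 60 min at 37C. Luciferin read by luminescence after detection reagent; normalized to 57uM sulphaphenazole as full inhibition.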

[16] = target: Cytochrome P450 2D6 (Homo sapiens) (UniProt P10635); test: qHTS Assay for Inhibitors and Substrates of Cytochrome P450 2D6 (AID 891); details: recombinant CYP2D6, luciferin-ME EGE luminescence; series mostly up to 57.1 µM; note: nearly all actives have a fitted effect of over 60% in size; note: potency is the fitted concentration of half-maximal effect
Cytochrome P450 2D6 (Homo sapiens), sequence (P10635 whole entry, looked up): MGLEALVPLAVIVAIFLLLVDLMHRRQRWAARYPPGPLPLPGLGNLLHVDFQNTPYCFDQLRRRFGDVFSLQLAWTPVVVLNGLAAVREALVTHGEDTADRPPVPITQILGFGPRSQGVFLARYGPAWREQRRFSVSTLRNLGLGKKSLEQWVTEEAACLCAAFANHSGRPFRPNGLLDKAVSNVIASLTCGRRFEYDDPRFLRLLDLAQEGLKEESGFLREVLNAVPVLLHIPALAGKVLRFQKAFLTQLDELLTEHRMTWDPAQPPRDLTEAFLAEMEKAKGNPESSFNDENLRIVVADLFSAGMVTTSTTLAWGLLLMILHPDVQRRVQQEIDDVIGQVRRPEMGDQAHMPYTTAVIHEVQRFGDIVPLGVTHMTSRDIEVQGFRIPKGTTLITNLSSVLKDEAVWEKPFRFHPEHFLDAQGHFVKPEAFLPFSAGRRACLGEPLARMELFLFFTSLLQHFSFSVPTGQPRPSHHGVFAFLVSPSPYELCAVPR
Summary of the method: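 Human CYP2D6 (5 nM) with 30 uM Luciferin-ME EGE (at Km) in 100 mM KPO4, compound preincubated 10 min, then NADPH regeneration system for 60 min at room temperature. Luciferin read by luminescence; normalized to 1.43 uM quinidine.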

[17] = target: Cytochrome P450 2C19 (Homo sapiens) (UniProt P33261); test: qHTS Assay for Inhibitors and Substrates of Cytochrome P450 2C19 (AID 899); details: recombinant CYP2C19, luciferin-H EGE luminescence; series mostly up to 57.1 µM; note: % is set by controls: 0 for no effect and ±100 for the full control effect; nearly all actives have a fitted effect of over 60% in size
Cytochrome P450 2C19 (Homo sapiens), sequence (P33261 whole entry, looked up): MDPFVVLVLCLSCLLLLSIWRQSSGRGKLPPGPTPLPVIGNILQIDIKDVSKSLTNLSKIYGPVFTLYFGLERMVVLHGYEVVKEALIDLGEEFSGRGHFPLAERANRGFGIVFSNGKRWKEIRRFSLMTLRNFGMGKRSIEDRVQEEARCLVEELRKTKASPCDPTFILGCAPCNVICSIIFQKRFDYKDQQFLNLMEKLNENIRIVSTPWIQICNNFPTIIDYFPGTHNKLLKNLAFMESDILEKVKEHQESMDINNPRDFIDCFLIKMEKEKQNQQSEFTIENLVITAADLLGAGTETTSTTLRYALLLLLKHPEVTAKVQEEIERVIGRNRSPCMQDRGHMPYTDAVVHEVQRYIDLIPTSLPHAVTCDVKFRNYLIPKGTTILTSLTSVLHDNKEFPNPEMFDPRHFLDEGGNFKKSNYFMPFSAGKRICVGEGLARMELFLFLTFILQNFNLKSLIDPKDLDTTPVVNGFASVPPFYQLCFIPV
Summary of the method: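 5 nM human CYP2C19 with 10uM Luciferin-H EGE (at KM) in 50mM KPO4, compound preincubated 10 min at 37C, then NADPH regeneration for 60 min at 37C. Luciferin read by luminescence after detection reagent; normalized to 57uM ketoconazole as full inhibition.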

[18] = Confirmation and Secondary Assay for Modulators of Hemoglobin Beta Chain Splicing at IVS2 705 locus (AID 930); details: HeLa EGFP-705 splicing reporter, GFP fluorescence, 48 h; series mostly up to 38.3 µM;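 note: HeLa cells stably expressing the EGFP-705 splicing reporter; GFP fluorescence per well restored by corrected splicing of the IVS2-705 intron in EGFP; % of control where 0% means no effect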
Summary of the method: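 Stable HeLa line with EGFP disrupted by mutant beta-globin intron 2 (705). Overnight attachment, then 2 days of compound at 37C, 5% CO2. Signal: peak GFP intensity summed over objects 5-250 µm.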

N#Cc1cccc(NC(=O)N2CC[C@@]3(CCCN(S(=O)(=O)c4ccccc4)C3)C2)c1
active: Potency [3] 25.1 µM | Potency [8] 3.16 µM
inactive: Potency [1] > 11.4 µM | activity change, negative = inhibition [2] -14% | activity change, negative = inhibition [4] 3.6% | activity, negative = inhibition [5] -7.29% | Potency [6] | Potency [7] | Potency [9] | outcome [10]

O=c1c(-c2ccc(F)c(F)c2)nc2cncnc2n1-c1ccccc1
active: Potency [3] 12.6 µM
inactive: Potency [1] > 11.4 µM | activity change, negative = inhibition [2] -19.9% | activity change, negative = inhibition [4] 3.06% | Potency [11] > 9.22 µM | Potency [12] > 46 µM | Potency [6] | Potency [9] | outcome [10]

Cc1noc(C)c1-c1cncnc1NC1CC1
inactive: Potency [1] > 11.4 µM | activity change, negative = inhibition [2] 12.1% | Potency [3] | activity, negative = inhibition [5] -18.4% | Potency [11] > 46 µM | Potency [12] > 46 µM | Potency [6] | Potency [7] | Potency [9] | Potency [13] | Potency [14] | outcome [10]
active: Potency [8] 7.94 µM

O=C(c1ccco1)N1CCC2(CCCN(c3ccncc3)C2)CC1
inactive: Potency [1] > 11.4 µM | activity change, negative = inhibition [2] -2.46% | Potency [3] | activity, negative = inhibition [5] 3.15% | Potency [12] > 46 µM | Potency [6] | Potency [7] | Potency [15] | Potency [16] | Potency [17] | outcome [10]

COc1ccc(-c2nc3cnc(OC)nc3n(Cc3ccc(F)cc3)c2=O)cc1
inactive: Potency [1] > 11.4 µM | activity change, negative = inhibition [2] 8.95% | activity change, negative = inhibition [4] -6.96% | activity, negative = inhibition [5] 5.66% | Potency [11] > 9.22 µM | Potency [12] > 46 µM | Potency [6] | outcome [10]

CN(C)c1ccc(-c2nc(NC3CCNCC3)c3ccccc3n2)cc1
active: Potency [1] 7.09 µM | Potency [3] 15.8 µM
inactive: activity change, negative = inhibition [2] 4.91% | Potency [11] > 46 µM | Potency [12] > 46 µM | Potency [6] | Potency [7] | Potency [9] | outcome [18] | outcome [10]

N#Cc1ccc(CN2CCCC3(CCN(S(=O)(=O)c4ccccc4)CC3)C2)cc1
active: Potency [8] 3.16 µM | Potency [16] 0.631 µM
inactive: Potency [1] > 11.4 µM | activity change, negative = inhibition [2] -11.3% | Potency [3] | activity, negative = inhibition [5] -1.86% | Potency [12] > 46 µM | Potency [6] | Potency [7] | Potency [9] | outcome [10]
